# Key:
# Assay in all cases: DAPPL (digital affinity profiling via proximity ligation, sequencing); 10 mM Tris-HCl pH 7.5, 50 mM NaCl, 1 mM DTT, 4% glycerol, room temperature, 30 min; GST-TFs on glutathione beads, 16-mer random dsDNA library, 0.1% formaldehyde crosslink after washing; high values mean tight binding
# FEV = target: T1, FEV (Homo sapiens, UniProt Q99581 1-238); conditions: protein: recombinant; tags: N-terminal GST; dsDNA, one strand shown
# T1 sequence: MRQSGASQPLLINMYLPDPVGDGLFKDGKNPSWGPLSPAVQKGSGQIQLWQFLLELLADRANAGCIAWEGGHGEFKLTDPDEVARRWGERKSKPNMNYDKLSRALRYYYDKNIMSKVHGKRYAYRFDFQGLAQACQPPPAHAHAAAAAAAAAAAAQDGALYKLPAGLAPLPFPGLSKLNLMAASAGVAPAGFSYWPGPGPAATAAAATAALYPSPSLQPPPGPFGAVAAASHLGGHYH
# In short: (§1)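 Pools were built from human transcription factors expressed in yeast as GST fusions, captured on glutathione beads and DNA-barcoded, along with a tag-only sample. Incubation with 200 nmole of a 16-mer random double-stranded DNA library lasted 30 min at room temperature in Tris/NaCl/DTT/glycerol buffer, and was followed by washing, 0.1% formaldehyde crosslinking, proximity ligation, PCR amplification and Illumina NextSeq500 sequencing. Binding signal is the quotient of each hexamer's read frequency for a factor and its frequency for the tag-only sample.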
# ETV5 = ETV5 (Homo sapiens, UniProt P41161 1-510); conditions: protein: recombinant; tags: N-terminal GST; dsDNA, one strand shown
# In short: as §1
# HSF1 = HSF1 (Homo sapiens, UniProt Q00613 1-529); conditions: protein: recombinant; tags: N-terminal GST; chain copies: 3; dsDNA, one strand shown
# In short: as §1
# SPIC = target: T2, SPIC (Homo sapiens, UniProt Q8N5J4 1-248); conditions: protein: recombinant; tags: N-terminal GST; dsDNA, one strand shown
# T2 sequence: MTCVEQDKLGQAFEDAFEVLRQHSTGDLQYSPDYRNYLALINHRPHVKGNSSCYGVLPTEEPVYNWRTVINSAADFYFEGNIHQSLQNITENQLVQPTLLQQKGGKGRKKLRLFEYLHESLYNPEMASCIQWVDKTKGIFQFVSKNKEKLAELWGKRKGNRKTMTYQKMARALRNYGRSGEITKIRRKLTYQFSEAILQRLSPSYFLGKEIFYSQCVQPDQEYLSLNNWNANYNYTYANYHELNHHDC
# In short: as §1
# ELF4 = ELF4 (Homo sapiens, UniProt Q99607 1-663); conditions: protein: recombinant; tags: N-terminal GST; dsDNA, one strand shown
# In short: as §1
# ELK4 = target: T3, ELK4 (Homo sapiens, UniProt P28324-2 1-405); conditions: protein: recombinant; tags: N-terminal GST; dsDNA, one strand shown
# T3 sequence: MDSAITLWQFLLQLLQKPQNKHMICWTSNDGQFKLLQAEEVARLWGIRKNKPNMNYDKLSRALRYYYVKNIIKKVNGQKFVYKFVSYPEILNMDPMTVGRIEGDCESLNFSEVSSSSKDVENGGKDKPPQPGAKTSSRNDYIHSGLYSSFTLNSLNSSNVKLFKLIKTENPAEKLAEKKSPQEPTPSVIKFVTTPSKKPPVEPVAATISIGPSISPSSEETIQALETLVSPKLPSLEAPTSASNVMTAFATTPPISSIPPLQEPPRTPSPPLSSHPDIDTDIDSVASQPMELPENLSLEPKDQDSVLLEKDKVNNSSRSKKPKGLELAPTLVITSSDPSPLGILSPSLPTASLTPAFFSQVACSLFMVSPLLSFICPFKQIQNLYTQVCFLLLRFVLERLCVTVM
# In short: as §1
# ETV2 = target: T4, ETV2 (Homo sapiens, UniProt O00321 1-342); conditions: protein: recombinant; tags: N-terminal GST; dsDNA, one strand shown
# T4 sequence: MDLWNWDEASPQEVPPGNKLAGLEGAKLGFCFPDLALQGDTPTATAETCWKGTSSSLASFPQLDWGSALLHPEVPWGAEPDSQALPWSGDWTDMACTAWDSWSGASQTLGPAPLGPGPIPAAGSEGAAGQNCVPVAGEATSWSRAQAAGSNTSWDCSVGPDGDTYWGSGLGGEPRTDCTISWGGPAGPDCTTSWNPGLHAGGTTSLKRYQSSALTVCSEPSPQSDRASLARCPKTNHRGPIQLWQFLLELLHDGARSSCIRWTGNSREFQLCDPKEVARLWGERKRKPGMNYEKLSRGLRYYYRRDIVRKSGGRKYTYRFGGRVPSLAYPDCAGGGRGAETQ
# In short: as §1
# ELF3 = target: T5, ELF3 (Homo sapiens, UniProt P78545 1-371); conditions: protein: recombinant; tags: N-terminal GST; dsDNA, one strand shown
# T5 sequence: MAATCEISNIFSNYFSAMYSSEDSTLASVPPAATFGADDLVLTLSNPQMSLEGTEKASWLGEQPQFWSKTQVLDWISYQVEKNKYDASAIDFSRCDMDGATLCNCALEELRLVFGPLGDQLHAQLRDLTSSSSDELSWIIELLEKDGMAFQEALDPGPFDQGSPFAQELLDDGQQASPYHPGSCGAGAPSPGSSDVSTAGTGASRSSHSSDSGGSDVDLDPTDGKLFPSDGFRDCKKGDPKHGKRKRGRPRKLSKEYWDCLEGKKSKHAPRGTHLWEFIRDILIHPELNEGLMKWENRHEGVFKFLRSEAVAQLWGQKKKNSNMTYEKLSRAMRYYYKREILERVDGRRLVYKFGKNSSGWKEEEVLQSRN
# In short: as §1
# CRX = CRX (Homo sapiens, UniProt O43186 1-299); conditions: protein: recombinant; tags: N-terminal GST; dsDNA, one strand shown
# In short: as §1
# ETV1 = ETV1 (Homo sapiens, UniProt P50549 1-477); conditions: protein: recombinant; tags: N-terminal GST; dsDNA, one strand shown
# In short: as §1
# ERF = target: T6, ERF (Homo sapiens, UniProt P50548 1-548); conditions: protein: recombinant; tags: N-terminal GST; dsDNA, one strand shown
# T6 sequence: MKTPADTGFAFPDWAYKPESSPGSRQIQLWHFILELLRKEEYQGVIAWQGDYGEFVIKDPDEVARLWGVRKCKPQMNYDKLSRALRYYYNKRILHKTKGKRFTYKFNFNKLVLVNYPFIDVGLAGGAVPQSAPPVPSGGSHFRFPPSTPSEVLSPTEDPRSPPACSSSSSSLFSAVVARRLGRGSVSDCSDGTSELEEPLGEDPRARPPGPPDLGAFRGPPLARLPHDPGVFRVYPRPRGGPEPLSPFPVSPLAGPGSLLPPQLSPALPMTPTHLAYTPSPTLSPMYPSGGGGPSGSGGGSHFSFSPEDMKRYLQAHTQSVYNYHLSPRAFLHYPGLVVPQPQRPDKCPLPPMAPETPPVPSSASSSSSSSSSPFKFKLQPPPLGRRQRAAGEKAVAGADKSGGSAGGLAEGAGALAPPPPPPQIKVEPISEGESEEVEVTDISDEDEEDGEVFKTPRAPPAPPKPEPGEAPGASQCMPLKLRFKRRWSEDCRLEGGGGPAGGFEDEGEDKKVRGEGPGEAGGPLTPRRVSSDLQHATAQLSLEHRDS
# In short: as §1
# ETV3L = target: T7, ETV3L (Homo sapiens, UniProt Q6ZN32 1-361); conditions: protein: recombinant; tags: N-terminal GST; dsDNA, one strand shown
# T7 sequence: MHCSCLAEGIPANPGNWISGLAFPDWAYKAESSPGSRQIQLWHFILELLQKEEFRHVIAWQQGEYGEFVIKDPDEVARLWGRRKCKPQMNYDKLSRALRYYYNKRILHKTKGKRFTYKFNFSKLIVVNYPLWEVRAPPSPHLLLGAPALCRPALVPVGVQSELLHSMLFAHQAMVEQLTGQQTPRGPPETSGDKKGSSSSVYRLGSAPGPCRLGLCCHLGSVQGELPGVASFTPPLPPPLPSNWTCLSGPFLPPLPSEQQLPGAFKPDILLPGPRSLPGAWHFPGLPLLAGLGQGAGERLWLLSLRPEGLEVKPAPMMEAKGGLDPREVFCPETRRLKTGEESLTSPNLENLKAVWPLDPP
# In short: as §1
# ETS2 = target: T8, ETS2 (Homo sapiens, UniProt P15036 1-469); conditions: protein: recombinant; tags: N-terminal GST; dsDNA, one strand shown
# T8 sequence: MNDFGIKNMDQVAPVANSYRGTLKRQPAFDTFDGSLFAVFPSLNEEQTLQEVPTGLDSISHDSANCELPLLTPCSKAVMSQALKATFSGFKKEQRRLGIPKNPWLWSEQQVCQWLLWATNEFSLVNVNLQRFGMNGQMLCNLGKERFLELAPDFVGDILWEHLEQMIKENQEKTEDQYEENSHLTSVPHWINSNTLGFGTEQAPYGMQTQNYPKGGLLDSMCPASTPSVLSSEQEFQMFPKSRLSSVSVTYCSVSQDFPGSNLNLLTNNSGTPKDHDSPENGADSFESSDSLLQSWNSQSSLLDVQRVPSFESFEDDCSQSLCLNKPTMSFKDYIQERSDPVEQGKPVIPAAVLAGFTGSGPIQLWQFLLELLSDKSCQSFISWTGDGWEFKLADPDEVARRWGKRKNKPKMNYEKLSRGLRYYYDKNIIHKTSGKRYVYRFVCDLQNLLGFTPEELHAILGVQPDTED
# In short: as §1
# SPDEF = target: T9, SPDEF (Homo sapiens, UniProt O95238 1-335); conditions: protein: recombinant; tags: N-terminal GST; dsDNA, one strand shown
# T9 sequence: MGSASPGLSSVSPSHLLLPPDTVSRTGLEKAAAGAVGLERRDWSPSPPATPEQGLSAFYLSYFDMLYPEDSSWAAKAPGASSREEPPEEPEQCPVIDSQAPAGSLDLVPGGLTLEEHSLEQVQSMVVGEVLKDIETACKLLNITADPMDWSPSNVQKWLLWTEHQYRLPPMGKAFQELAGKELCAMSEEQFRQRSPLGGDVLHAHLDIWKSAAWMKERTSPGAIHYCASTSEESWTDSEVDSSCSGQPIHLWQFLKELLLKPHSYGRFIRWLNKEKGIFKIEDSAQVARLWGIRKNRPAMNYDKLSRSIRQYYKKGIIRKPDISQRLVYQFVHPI
# In short: as §1
# ETV7 = target: T10, ETV7 (Homo sapiens, UniProt Q9Y603 1-341); conditions: protein: recombinant; tags: N-terminal GST; dsDNA, one strand shown
# T10 sequence: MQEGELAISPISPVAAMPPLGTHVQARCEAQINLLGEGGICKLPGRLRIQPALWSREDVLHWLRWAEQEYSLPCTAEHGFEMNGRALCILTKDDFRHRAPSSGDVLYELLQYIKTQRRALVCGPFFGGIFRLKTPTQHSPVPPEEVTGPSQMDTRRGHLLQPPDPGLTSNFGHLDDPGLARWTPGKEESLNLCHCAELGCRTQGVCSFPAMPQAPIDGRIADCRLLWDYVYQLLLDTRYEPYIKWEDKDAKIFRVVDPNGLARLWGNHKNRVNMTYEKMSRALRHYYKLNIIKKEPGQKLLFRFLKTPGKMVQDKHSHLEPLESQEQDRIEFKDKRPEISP
# In short: as §1
# ELF5 = target: T11, ELF5 (Homo sapiens, UniProt Q9UKW6-2 1-255); conditions: protein: recombinant; tags: N-terminal GST; dsDNA, one strand shown
# T11 sequence: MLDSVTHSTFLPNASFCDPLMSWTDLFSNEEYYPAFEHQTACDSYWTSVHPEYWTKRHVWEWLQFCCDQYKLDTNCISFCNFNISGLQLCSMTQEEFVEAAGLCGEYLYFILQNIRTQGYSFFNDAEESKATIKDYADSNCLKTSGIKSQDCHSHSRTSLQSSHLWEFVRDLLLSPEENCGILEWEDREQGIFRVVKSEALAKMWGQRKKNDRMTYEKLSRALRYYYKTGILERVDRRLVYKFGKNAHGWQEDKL
# In short: as §1
# ETV3 = target: T12, ETV3 (Homo sapiens, UniProt P41162-2 1-143); conditions: protein: recombinant; tags: N-terminal GST; dsDNA, one strand shown
# T12 sequence: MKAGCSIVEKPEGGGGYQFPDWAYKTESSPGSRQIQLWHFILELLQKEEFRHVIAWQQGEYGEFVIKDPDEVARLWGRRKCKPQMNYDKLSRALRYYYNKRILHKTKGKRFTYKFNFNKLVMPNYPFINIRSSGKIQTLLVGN
# In short: as §1
# ETV6 = ETV6 (Homo sapiens, UniProt P41212 1-452); conditions: protein: recombinant; tags: N-terminal GST; dsDNA, one strand shown
# In short: as §1
# ETV5, sequence (P41161 whole entry): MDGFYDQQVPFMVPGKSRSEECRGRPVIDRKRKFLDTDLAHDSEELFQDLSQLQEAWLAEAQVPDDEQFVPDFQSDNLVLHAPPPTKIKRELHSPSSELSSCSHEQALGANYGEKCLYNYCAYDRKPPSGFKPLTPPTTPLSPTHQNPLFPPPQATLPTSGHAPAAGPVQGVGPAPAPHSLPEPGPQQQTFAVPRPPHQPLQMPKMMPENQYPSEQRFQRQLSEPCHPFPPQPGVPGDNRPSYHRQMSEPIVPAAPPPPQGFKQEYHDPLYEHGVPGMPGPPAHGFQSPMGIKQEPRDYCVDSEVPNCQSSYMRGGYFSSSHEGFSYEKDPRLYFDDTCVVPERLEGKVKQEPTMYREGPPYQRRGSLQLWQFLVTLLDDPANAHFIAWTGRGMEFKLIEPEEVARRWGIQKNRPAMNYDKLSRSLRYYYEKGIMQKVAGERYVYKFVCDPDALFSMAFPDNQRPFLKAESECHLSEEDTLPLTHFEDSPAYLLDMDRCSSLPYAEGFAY
# HSF1, sequence (Q00613 whole entry): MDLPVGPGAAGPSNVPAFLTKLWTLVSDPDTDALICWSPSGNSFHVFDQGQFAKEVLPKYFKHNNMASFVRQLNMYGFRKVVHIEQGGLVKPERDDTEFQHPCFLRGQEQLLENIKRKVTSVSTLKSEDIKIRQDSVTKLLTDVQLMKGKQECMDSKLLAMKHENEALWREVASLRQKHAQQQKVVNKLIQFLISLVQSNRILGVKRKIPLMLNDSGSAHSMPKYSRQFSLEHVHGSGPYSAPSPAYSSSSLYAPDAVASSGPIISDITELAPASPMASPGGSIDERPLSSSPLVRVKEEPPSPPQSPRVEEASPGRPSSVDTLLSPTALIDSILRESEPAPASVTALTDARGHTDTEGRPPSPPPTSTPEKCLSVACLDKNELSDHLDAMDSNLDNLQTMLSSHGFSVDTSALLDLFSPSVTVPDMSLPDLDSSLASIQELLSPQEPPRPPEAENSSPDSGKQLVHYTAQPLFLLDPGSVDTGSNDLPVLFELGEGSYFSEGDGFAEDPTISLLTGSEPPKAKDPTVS
# CRX, sequence (O43186 whole entry): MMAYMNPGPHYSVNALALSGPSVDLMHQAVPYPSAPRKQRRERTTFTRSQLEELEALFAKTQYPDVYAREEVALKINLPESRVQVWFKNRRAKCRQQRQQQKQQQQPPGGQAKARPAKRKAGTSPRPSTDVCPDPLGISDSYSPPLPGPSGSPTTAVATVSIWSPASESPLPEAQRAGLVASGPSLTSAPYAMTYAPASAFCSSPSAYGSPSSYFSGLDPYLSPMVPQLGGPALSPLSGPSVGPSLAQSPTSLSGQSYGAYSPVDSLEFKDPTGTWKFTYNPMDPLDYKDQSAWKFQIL
# ETV1, sequence (P50549 whole entry): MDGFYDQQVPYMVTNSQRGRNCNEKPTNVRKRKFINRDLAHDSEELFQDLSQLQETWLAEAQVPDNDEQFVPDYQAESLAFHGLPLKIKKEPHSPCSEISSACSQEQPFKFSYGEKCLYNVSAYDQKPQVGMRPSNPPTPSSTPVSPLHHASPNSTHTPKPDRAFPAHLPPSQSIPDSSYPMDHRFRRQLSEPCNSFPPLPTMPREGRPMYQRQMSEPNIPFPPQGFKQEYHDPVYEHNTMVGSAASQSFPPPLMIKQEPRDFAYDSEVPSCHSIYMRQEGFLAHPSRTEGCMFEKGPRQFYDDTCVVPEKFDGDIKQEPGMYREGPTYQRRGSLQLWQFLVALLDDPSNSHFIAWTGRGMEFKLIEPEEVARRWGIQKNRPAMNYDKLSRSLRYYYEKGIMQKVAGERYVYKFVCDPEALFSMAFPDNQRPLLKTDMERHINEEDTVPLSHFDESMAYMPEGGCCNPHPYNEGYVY
# ELF4, sequence (Q99607 whole entry): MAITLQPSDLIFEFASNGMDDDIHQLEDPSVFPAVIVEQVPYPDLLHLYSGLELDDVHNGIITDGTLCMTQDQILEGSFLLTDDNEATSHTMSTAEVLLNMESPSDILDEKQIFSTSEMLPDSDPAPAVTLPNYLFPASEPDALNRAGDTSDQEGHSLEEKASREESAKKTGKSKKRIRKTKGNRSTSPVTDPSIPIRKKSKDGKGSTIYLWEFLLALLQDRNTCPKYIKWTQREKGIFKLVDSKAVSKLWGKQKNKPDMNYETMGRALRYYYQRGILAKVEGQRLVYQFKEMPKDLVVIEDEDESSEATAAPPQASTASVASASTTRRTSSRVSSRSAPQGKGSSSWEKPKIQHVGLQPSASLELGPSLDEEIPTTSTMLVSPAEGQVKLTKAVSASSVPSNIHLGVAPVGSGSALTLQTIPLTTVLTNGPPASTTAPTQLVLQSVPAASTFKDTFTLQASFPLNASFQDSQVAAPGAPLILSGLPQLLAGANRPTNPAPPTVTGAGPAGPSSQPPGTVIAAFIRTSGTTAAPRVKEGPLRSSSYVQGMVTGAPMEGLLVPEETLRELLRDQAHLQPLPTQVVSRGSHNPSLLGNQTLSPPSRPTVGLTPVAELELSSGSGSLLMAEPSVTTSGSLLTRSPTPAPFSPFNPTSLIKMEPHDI
# ETV6, sequence (P41212 whole entry): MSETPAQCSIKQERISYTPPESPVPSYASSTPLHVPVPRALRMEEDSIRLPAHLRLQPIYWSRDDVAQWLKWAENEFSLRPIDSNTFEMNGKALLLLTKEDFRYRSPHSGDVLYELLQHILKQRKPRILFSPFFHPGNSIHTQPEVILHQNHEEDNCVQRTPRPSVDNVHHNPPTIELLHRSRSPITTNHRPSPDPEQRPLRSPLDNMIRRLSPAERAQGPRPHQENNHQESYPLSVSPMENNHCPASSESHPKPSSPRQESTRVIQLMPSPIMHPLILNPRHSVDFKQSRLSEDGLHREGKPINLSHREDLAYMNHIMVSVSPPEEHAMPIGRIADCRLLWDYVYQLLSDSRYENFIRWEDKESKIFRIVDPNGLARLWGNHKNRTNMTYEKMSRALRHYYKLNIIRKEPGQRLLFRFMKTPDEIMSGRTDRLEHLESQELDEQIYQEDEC
sequence,measurement,setting,value
GAACTC,binding signal,FEV,"1.28 fold enrichment (6-mer frequency, TF over GST control)"
same,binding signal,ETV5,"1.29 fold enrichment (6-mer frequency, TF over GST control)"
same,binding signal,HSF1,"1.25 fold enrichment (6-mer frequency, TF over GST control)"
same,binding signal,SPIC,"1.32 fold enrichment (6-mer frequency, TF over GST control)"
same,binding signal,ELF4,"1.26 fold enrichment (6-mer frequency, TF over GST control)"
same,binding signal,ELK4,"1.14 fold enrichment (6-mer frequency, TF over GST control)"
same,binding signal,ETV2,"1.1 fold enrichment (6-mer frequency, TF over GST control)"
same,binding signal,ELF3,"1.29 fold enrichment (6-mer frequency, TF over GST control)"
same,binding signal,CRX,"1.02 fold enrichment (6-mer frequency, TF over GST control)"
same,binding signal,ETV1,"1.35 fold enrichment (6-mer frequency, TF over GST control)"
same,binding signal,ERF,"1.11 fold enrichment (6-mer frequency, TF over GST control)"
same,binding signal,ETV3L,"1.3 fold enrichment (6-mer frequency, TF over GST control)"
same,binding signal,ETS2,"1.26 fold enrichment (6-mer frequency, TF over GST control)"
same,binding signal,SPDEF,"1.33 fold enrichment (6-mer frequency, TF over GST control)"
same,binding signal,ETV7,"1.29 fold enrichment (6-mer frequency, TF over GST control)"
same,binding signal,ELF5,"1.32 fold enrichment (6-mer frequency, TF over GST control)"
same,binding signal,ETV3,"1.33 fold enrichment (6-mer frequency, TF over GST control)"
same,binding signal,ETV6,"1.28 fold enrichment (6-mer frequency, TF over GST control)"

# — paper PMC7862700, “An all-to-all approach to the identification of sequence-specific readers for epigenetic DNA modifications on cytosine”
